Sampled rows, rich in hits. Any-hit rate of the full collection: about 1.2%.
RGS4-Gao reg: human RGS4-Galphao interaction regulation. actives 0.33% (n = 220,000). AID 1415. binding response (% of control), % at 10 µM. Multiplexed bead flow cytometry, RGS4-Galphao binding; actives lie on both sides; in the data active = binding response below about 49% or above about 150%; inactive = in between;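 note: fluorescent Galphao activated with aluminum fluoride binding bead-coupled RGS4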
Target sequence (P09471 whole entry, looked up): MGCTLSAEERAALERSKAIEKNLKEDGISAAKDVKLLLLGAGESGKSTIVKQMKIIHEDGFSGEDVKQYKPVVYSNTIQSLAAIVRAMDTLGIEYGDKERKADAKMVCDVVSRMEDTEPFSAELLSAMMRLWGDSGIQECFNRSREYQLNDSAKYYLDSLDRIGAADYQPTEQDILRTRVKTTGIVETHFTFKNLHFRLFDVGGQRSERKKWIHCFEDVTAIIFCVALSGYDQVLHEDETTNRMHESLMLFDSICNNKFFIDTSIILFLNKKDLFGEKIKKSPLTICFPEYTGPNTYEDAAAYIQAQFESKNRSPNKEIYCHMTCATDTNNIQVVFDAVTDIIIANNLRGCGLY
GSH fluor: GSH bead compound fluorescence profile; GSH beads flow cytometry, compound fluorescence 488/530 nm; stronger effect = higher value; fluorescence (KMESF) at 10 µM; actives 0.25% (n = 190,000); in the data active = fluorescence above about 89;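 note: glutathione beads carrying GST-tagged Bcl family fusion proteins plus one bare bead set; values are compound well signal with DMSO vehicle wells as background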
RGS8-Gao reg: regulators of human RGS8-Galphao interaction; AID 1423; actives 0.34% (n = 220,000); P09471; response (percent of control binding), % at 10 µM; multiplexed bead flow cytometry, RGS8-Galphao binding; actives lie on both sides; in the data active = response below about 60% or above about 140%; inactive = in between;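 note: Galphao activated as the GDP aluminium fluoride complex binding bead-coupled RGS8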
Avidin fluor: avidin bead compound fluorescence profile; Avidin beads, compound fluorescence 488/530 nm, flow cytometry; stronger effect = higher value; fluorescence (KMESF) at 10 µM; actives 0.38% (n = 220,000); AID 1775; in the data active = fluorescence above about 47
RGS16-Gao HTS: regulators of human RGS16-Galphao interaction; bead-based flow cytometry RGS16-Galphao binding, fluorescence; actives lie on both sides; binding response (% of control), % at 10 µM; actives 0.38% (n = 220,000);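 note: Galphao activated by GDP with aluminum fluoride before binding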
RGS7-Gao reg: modulates binding of RGS7 to human Galphao; P09471; Multiplexed bead flow cytometry; actives lie on both sides; binding response (% of control), % at 10 µM; actives 0.35% (n = 220,000); in the data active = binding response below about 49% or above about 150%; inconclusive = no clear call, values can overlap the other calls; inactive = in between;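 note: fluorescent Galphao held in activated GDP-AlF4 state binding bead-coupled RGS7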
RGS4-Gao HTS: RGS4-Galphao interaction regulator (human); shares compounds with RGS16-Gao HTS; multiplexed bead flow cytometry, RGS–Galpha-o binding; RGS4–Galpha-o binding response, % at 10 µM; actives 99% (n = 1,600); AID 1504;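 note: fluorescently labeled Galpha-o bound to GDP with aluminium fluoride binding biotinylated RGS beads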
Target sequence (P09471 whole entry, looked up): as above
Target sequence (P49798 whole entry, looked up): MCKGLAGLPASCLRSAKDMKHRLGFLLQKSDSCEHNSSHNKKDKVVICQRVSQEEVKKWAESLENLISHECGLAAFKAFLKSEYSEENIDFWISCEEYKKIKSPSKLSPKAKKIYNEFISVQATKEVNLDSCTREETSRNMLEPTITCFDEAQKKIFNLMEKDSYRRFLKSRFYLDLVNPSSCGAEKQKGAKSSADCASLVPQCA
Avidin counter: interferes with biotinylated probe binding to avidin beads; shares compounds with RGS16-Gao HTS; streptavidin beads, fluorescein-biotin binding, flow cytometry; 1,700 tested, under 10 active; inhibition, % at 10 µM; AID 1783;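 active = inhibition above 50%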;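 note: median green fluorescence of gated singlet beads compared with DMSO control wells; 0% = DMSO wells and 100% = complete loss of bead fluorescence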
RGS8-Gao confirm: RGS8-Galphao interaction regulation, single point confirmation | shares compounds with RGS16-Gao HTS | bead-based flow cytometry RGS8-Galphao binding, fluorescence; actives lie on both sides | binding response (% of control), % at 10 µM | actives 3% (n = 1,700) | AID 1836; in the data active = binding response below about 72% or above about 130%; inactive = in between;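 note: Galphao activated as GDP AlF4 complex before binding bead RGS8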
RGS7-Gao confirm: RGS7-Galphao interaction regulation, single point confirmation | shares compounds with RGS16-Gao HTS | bead-based flow cytometry RGS7-Galphao binding; actives lie on both sides | response (percent of control binding), % at 10 µM | actives 7.8% (n = 1,700); in the data active = response below about 75% or above about 130%; inactive = in between;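 note: fluorescent Galphao activated with GDP and aluminum fluoride binding bead-coupled RGS7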
RGS16-Gao conf: confirmation of regulators of human RGS16-Galphao interaction; shares compounds with RGS16-Gao HTS; bead-based flow cytometry, RGS16-Galphao binding; actives lie on both sides; response (% of control binding), % at 10 µM; actives 4% (n = 1,700); in the data active = response below about 74% or above about 130%; inactive = in between;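 note: Galphao activated as the GDP aluminium fluoride complex binding bead-coupled RGS16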
RGS4-Gao single: confirmation of regulators of human RGS4-Galphao interaction; shares compounds with RGS16-Gao HTS; RGS4-Galphao binding, multiplexed bead flow cytometry; actives lie on both sides; AID 1840; actives 4% (n = 1,700); binding response (% of control), % at 10 µM; in the data active = binding response below about 74% or above about 130%; inactive = in between
RGS19-Gao conf: RGS19-Galphao interaction regulation, single point confirmation; shares compounds with RGS16-Gao HTS; bead-based flow cytometry RGS19-Galphao binding; actives lie on both sides; response (percent of control binding), % at 10 µM; actives 5% (n = 1,700); AID 1841; in the data active = response below about 50% or above about 160%; inactive = in between;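 note: 100% = no compound control and 0% = blank background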
* hit, by the source's call; ? = inconclusive; / = not tested or not shown; [ ] = dose if it differs, or a comment. Unless noted, the rule behind the calls is not given here.

SMILES	RGS4-Gao reg	GSH fluor	RGS8-Gao reg	Avidin fluor	RGS16-Gao HTS	RGS7-Gao reg	RGS4-Gao HTS	Avidin counter	RGS8-Gao confirm	RGS7-Gao confirm	RGS16-Gao conf	RGS4-Gao single	RGS19-Gao conf
CC1CCc2cc(F)ccc2N1C(=O)CCl (configuration not stated)	99	20	102	10	99	106	/	/	/	/	/	/	/
O=C(CCSCc1cccc(Cl)c1)NC1CCCC1	103	12	101	14	106	100	/	/	/	/	/	/	/
COc1ccc(-c2nc(-n3c(C)c(C(C)=O)c(C(C)=O)c3C)sc2C)cc1	47*	20	56*	3	40	44*	/	-1	102	104	101	105	98
CC(C)(C)C(=O)Nc1nc2ccc(S(C)(=O)=O)cc2s1	101	8	99	25	101	100	/	/	/	/	/	/	/
O=C(NNC(=O)C1CCCO1)c1ccccc1Cl (configuration not stated)	/	17	/	/	/	/	/	2	100	100	101	100	99
Cc1occc1C(=O)NNC(=O)Nc1ccc([N+](=O)[O-])cc1	98	10	99	14	100	99	/	/	/	/	/	/	/
O=C(CN(CCO)c1ccccc1)Nc1ccc(Cl)c(S(=O)(=O)N2CCOCC2)c1	87	63	90	25	87	84	/	/	/	/	/	/	/
CCCn1c(SCC(=O)Nc2ccccc2Oc2ccccc2)n[nH]c1=O	78	42	83	1	-28*	84	78*	1	103	102	100	100	112
COc1ccc(NC(=O)/C(C#N)=C\c2ccc(N3CCOCC3)o2)cc1	103	13	99	15	102	102	/	/	/	/	/	/	/
CCn1nnnc1NCc1ccc(N2CCCC2)cc1	35*	22	76	0	320	65	/	-1	98	93	93	96	89
Oc1c(Cl)cc(Cl)c2cccnc12	97	19	98	8	95	99	/	/	/	/	/	/	/
Cc1ccc(NC(=O)c2cccc3c2-c2ccccc2C3=O)cc1C	101	21	100	15	98	102	/	/	/	/	/	/	/
NC1=NC(=O)CC(C(=O)NCCc2ccccc2)S1 (configuration not stated)	-82*	10	3.8*	/	-73*	-29*	/	-2	115	161*[activator]	130*[activator]	137*[activator]	326*[activator]
O=C(Nc1ccccc1SCC1CSc2nc3ccccc3c(=O)n21)c1ccccc1Cl (configuration not stated)	/	17	/	/	/	/	/	2	100	75*	87	87	51
CC(=O)Nc1ccc(OCc2nnc(-c3ccc(Cl)cc3)o2)cc1	97	14	97	11	95	93	/	/	/	/	/	/	/
O=C(Nc1ccc(F)cc1F)NC1CCN(Cc2c(F)cccc2Cl)CC1	106	/	104	8	106	?	/	/	/	/	/	/	/
O=C1c2ccccc2NC(c2cccc(F)c2)N1Cc1ccco1 (configuration not stated)	43*	19	51*	1	53	31*	/	-1	100	103	100	101	102
CCOC(=O)c1sc(NC(=O)Nc2ccc(F)cc2)nc1C	91	4	73	9	25*	91	91*	1	99	105	102	105	103
Nc1ccc2nc(-c3ccc(N)c(Cl)c3)[nH]c2c1	101	12	102	7	102	101	/	/	/	/	/	/	/
CCN(CC)CC(C)CNC(=O)CC(C(=O)N1CCc2ccccc21)n1ccnc1 (configuration not stated)	107	26	102	38	117	103	/	/	/	/	/	/	/
CCCCN1C(=O)C(=Nc2cccc3cnccc23)c2ccccc21	101	17	101	9	102	?	/	/	/	/	/	/	/
COc1ccc2c(c1OC)C(=O)OC2Nc1ncc(Br)cc1Br (configuration not stated)	124	46	125	5	188*[activator]	112	124*	0	100	102	100	100	100
CC1CC(=O)C(C2c3ccccc3CCN2C(=O)CCl)C(=O)C1 (configuration not stated)	99	10	100	13	100	106	/	/	/	/	/	/	/
O=C(CCCCn1c(=O)c2ccccc2n(Cc2ccc(F)cc2)c1=O)NCc1ccco1	95	19	98	7	99	101	/	/	/	/	/	/	/
C#CCNC(=O)C1=C[C@H](C2CCCCC2)[C@@H](CCCO)[C@H](OCC)O1	52	20	44*	2	41	38*	52*	0	99	98	102	100	117
SMILES	RGS4-Gao reg	GSH fluor	RGS8-Gao reg	Avidin fluor	RGS16-Gao HTS	RGS7-Gao reg	RGS4-Gao HTS	Avidin counter	RGS8-Gao confirm	RGS7-Gao confirm	RGS16-Gao conf	RGS4-Gao single	RGS19-Gao conf
CCOc1ccc(-c2nnc(-c3ccco3)o2)cc1OCC	100	46	96	34	97	95	/	/	/	/	/	/	/
Nc1cccc(S(=O)(=O)NC2=NCCC2)c1	119	66	149*[activator]	10	393	114	119*	/	/	/	/	/	/
COC(OC)c1ccnc(-c2ccc(OC(=O)c3cccs3)cc2)n1	23*	11	15*	0	13*	?	/	1	103	102	103	104	98
COc1ccccc1/C=N\N=C(\N)c1ccccn1	98	6	102	4	106	99	/	/	/	/	/	/	/
CC#CC[N+](C)(C)CCCCCCCCCC	170*[activator]	/	115	47*	156	?	/	0	105	107	104	106	107
COc1ccc(C(=O)Cc2ccc(OC)c(OC)c2)cc1	/	37	/	/	/	/	/	-1	101	99	104	101	107
Cc1ccc2cc(C)c3nnc(SCC(=O)Nc4nc5c(s4)CCCC5)n3c2c1C	107	63	101	10	105	105	/	/	/	/	/	/	/

Screening results from PubChem BioAssay.
